# Results published in PubChem BioAssay.
# Legend:
# [1] = system: Human papillomavirus type 1a protein E7 (residues 44-93); assay: small molecules binding HPV E7 44-93 – biochemical, small-molecule microarray, residues 44-93, 635 nm fluorescence, primary screen (AID 1108); conditions: fluorescence 635 nm, higher = more signal;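 note: E7 fragment applied at 1 µg/mL in TBST for 1 h at 4 C; score combines spot fluorescence with its signal to noise ratio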
# [2] = hepatitis C replication reporter changes, two-sided – Huh7 cells, luciferase reporter, HCV replication inhibitor project, primary screen (AID 1109); conditions: Huh7 HCV replicon luciferase reporter, 48 h; higher = more signal;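 note: huh7 hepatoma cells harbouring a luciferase neomycin HCV replicon reporter; luciferase luminescence as measure of HCV replicon replication; test concentration not given here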
# [3] = molecular target: Left-right determination factor 2 (Homo sapiens) (UniProt O00292); assay: small molecules binding LEFTY2 protein – biochemical, small-molecule microarray, 635 nm fluorescence scan, primary screen (AID 1110); conditions: higher = more signal
# Chain of Left-right determination factor 2 (Homo sapiens) (O00292 whole entry, looked up): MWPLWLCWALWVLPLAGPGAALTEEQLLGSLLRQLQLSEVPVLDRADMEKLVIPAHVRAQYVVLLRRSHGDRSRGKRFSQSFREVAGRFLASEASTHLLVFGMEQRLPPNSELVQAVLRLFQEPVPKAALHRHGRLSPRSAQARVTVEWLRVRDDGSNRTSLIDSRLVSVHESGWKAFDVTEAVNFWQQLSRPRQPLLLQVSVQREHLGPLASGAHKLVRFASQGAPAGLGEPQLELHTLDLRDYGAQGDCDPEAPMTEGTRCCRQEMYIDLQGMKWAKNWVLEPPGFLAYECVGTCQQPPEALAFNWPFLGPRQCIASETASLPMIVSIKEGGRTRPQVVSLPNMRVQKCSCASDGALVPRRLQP
# [4] = molecular target: Calmodulin-1 (Homo sapiens) (UniProt P0DP23); assay: small molecules binding calmodulin-1 with EGTA – biochemical, small-molecule microarray, Cy5-labelled CALM1, profiling panel (AID 1111); conditions: Cy5-CALM1 binding fluorescence, higher = more signal;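 note: labelled calmodulin applied in Tris saline Tween buffer holding calcium plus EGTA and DTT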
# [5] = molecular target: Calmodulin-1 (Homo sapiens) (UniProt P0DP23); assay: small molecules binding Ca-loaded calmodulin-1 – biochemical, small-molecule microarray, Cy5-labelled CALM1, plus calcium, artefact control for SMM control-protein annotation, profiling panel (AID 1112); conditions: Cy5-CALM1 binding fluorescence, higher = more signal;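 note: score merges spot fluorescence with signal to noise from triplicate slides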
# [6] = probe aWnt5a binding to arrayed compounds – biochemical, biotinylated probe, 635/667 nm fluorescence, primary screen (AID 1113); conditions: small-molecule microarray, higher = more signal;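 note: score merges 667 nm fluorescence intensity with signal-to-noise per printed feature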
# [7] = probe aShh binding to arrayed compounds – biochemical, biotinylated probe, 635/667 nm fluorescence, primary screen (AID 1114); conditions: small-molecule microarray, higher = more signal;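 note: probe is biotin-labelled aShh protein from a stem cell growth factor screen; measures binding of labelled protein to compounds printed on the slide; score merges feature fluorescence at 667 nm with signal-to-noise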
# [8] = probe aNog binding to arrayed compounds – biochemical, biotinylated probe, 635/667 nm fluorescence, primary screen (AID 1115); conditions: small-molecule microarray, higher = more signal;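 note: probe is biotinylated aNog protein used at 0.15 µg/mL for 1 h at 4 C; z-score combines 667 nm fluorescence of each spot with its signal to noise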
# [9] = molecular target: Torsin-1A-interacting protein 1 (Homo sapiens) (UniProt Q5JTV8); assay: compound microarray binding of lysate hLAP1 – cell lysate, small-molecule microarray, COS7 lysate, 635/667 nm fluorescence, primary screen (AID 1116); conditions: 635 nm fluorescence, higher = more signal
# Chain of Torsin-1A-interacting protein 1 (Homo sapiens) (Q5JTV8 whole entry, looked up): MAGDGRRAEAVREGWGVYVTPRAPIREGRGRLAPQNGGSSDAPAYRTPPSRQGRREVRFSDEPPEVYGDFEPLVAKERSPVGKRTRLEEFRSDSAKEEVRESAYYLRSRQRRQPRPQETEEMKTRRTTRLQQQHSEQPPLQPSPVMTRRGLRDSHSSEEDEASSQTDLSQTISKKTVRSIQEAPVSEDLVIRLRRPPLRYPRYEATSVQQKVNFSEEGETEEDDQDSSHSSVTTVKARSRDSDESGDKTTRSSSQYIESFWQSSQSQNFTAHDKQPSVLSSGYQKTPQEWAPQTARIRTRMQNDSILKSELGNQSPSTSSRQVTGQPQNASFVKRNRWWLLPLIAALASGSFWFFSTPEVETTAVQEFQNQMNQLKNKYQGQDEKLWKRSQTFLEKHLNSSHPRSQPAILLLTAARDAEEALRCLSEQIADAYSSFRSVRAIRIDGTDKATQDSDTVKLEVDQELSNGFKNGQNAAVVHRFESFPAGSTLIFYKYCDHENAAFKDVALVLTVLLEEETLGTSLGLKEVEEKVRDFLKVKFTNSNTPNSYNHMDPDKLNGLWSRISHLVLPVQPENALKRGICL
# [10] = molecular target: Alpha-bungarotoxin (Bungarus multicinctus) (UniProt P60615); assay: compounds binding labelled alpha-BTX control protein – biochemical, small-molecule microarray, Alexa647 label, 635/667 nm fluorescence, artefact control for SMM control protein annotation, profiling panel (AID 1117); conditions: alpha-BTX-A647 binding fluorescence, higher = more signal
# Chain of Alpha-bungarotoxin (Bungarus multicinctus) (P60615 whole entry, looked up): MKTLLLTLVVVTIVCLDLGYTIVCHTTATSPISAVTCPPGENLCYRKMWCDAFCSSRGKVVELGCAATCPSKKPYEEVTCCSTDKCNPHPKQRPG
SMILES,composite z-score [1],z-score [2],composite z-score [3],composite z-score [4],composite z-score [5],composite z-score [6],composite z-score [7],composite z-score [8],composite z-score [9],composite z-score [10]
CC(C)CON=C1C[C@@H](O)[C@@H](O)[C@@H]2[C@@H]3C(=O)N([C@@H](C)c4ccccc4)C(=O)[C@@H]3CC[C@H]12,1.36,0.775,0.756,0.336,-0.351,-0.124,-0.0011,-0.0308,0.619,0.922
O=C1O[C@@H](c2ccccc2)[C@@H](c2ccccc2)N2[C@@H](c3ccc(OCCO)cc3)[C@]3(C(=O)Nc4ccccc43)[C@@H](C(=O)N3CCN(c4ncccn4)CC3)[C@H]12,1.35,-2.4,0.773,0.0357,-0.355,-0.0685,0.0044,0.751,0.96,1.53
COc1ccc(OC[C@H]2Cc3c(-c4ccccc4)nc4c(c3CO2)CN(CCOc2ccccc2)CC4)cc1,1.22,-1.77,0.722,0.59,-0.243,-0.0399,0.0815,0.0637,0.423,1.13
CCOC(=O)CCN1C(=O)[C@H]2[C@H]3[C@H](O)[C@H](O)CC(=O)[C@H]3CC[C@H]2C1=O,0.182,-1.07,0.412,0.0492,-0.375,-0.201,-0.229,-0.201,0.619,0.0323
CC(C)=CCCC(C)=CCON=C1C[C@@H](O)[C@@H](O)[C@@H]2[C@@H]3C(=O)N(C[C@@H]4CCCO4)C(=O)[C@@H]3CC[C@@H]12,1.38,0.398,0.763,-0.599,-1.4,-0.104,-0.243,-0.319,0.101,0.488
CC(C)CON=C1C[C@@H](O)[C@@H](O)[C@@H]2[C@@H]3C(=O)N(C[C@@H]4CCCO4)C(=O)[C@@H]3CC[C@H]12,0.595,0.392,0.781,0.0832,0.0249,-0.178,-0.345,-0.074,0.241,0.0141
COC(=O)[C@H](C)NC(=O)CCC1CC(OC(=O)NCCc2ccc(F)cc2)CC2(CCCC(COC(=O)NCCc3ccc(Cl)cc3)O2)O1 (stereo not given in full),1.29,-0.0845,1.2,0.922,0.232,-0.224,-0.138,-0.299,0.428,0.763
CCN(CC)c1ccc(N2CC=CC34O[C@@H]5/C=C\CCC(C)OC(=O)C5[C@H]3C(=O)N(CCCO)[C@@H]4C2=O)cc1 (stereo not given in full),-0.0672,-0.527,-0.434,-0.671,-0.431,-0.128,0.0469,-0.216,0.581,-0.625
CN1C(=O)[C@@]2(CCC(=O)OC(C)(C)C)N=C(c3ccc(OCCCO)cc3)O[C@H]2c2ccccc21,1.29,-2.9,-0.057,0.878,-0.304,-0.096,0.137,-0.539,0.558,0.721
COc1ccc(O[C@H]2C=C[C@@H](c3ccccc3)O[C@@H]2COC(=O)CCC(C)=NO[C@H](C)c2cn([C@@H]3COC[C@H]3O)nn2)cc1,0.765,-2.82,0.51,-0.121,-0.686,-0.119,0.0062,-0.185,0.68,1.19
COc1ccccc1CN1C(=O)c2ccccc2[C@@H](C(=O)NCC(F)(F)F)[C@@H]1c1ccc(CO)cc1,1.44,-1.26,-0.155,0.313,0.229,-0.107,0.0446,-0.425,0.488,0.472
COc1ccc([Si](C)(C)[C@@H]2[C@@H](CC(=O)N3CCC[C@H]3CO)O[C@]3(C(=O)N(Cc4cccc(N5CCC5=O)c4)c4ccccc43)[C@H]2C)cc1,1.4,-2.1,0.162,0.504,-0.098,-0.0236,0.199,0.15,0.989,1.44
CCOC(=O)[C@H](Cc1ccccc1)NC(=O)CCC1CC(OC(=O)NCc2ccc3c(c2)OCO3)CC2(CCCC(COC(=O)NCc3cccc(C(F)(F)F)c3)O2)O1 (stereo not given in full),0.547,-1.21,0.48,0.214,-0.286,-0.0792,0.108,0.205,0.251,0.0294
CCCCCN1CC=CC23O[C@@H]4C=CCOC(=O)[C@@H]4[C@H]2C(=O)N(CCCCCCO)[C@@H]3C1=O (stereo not given in full),-0.276,0.417,-2,-0.284,0.168,-0.0417,0.0796,0.293,1.9,-0.729
COCCCNC(=O)[C@@]1(C)c2ccccc2C(=O)N(Cc2ccc(OC(F)(F)F)cc2)[C@H]1c1ccc(CO)cc1,-1.56,-0.302,-0.738,-0.579,0.751,-0.109,-0.2,-0.546,-0.668,-1.16
O=C1[C@H]2[C@H]3[C@H](O)[C@H](O)CC(=NO[C@@H]4O[C@H](CO)[C@@H](O)[C@H](O)[C@H]4O)[C@H]3CC[C@H]2C(=O)N1Cc1ccc2c(c1)OCO2,1.44,-0.594,-0.515,-0.603,-0.329,-0.115,-0.397,0.0327,0.441,1.02
CO[C@@H]1COC(=O)CCC[C@@H](C)[C@H](OC)COC(=O)CCC[C@H]1C,-0.341,-1.38,0.862,-0.454,-0.966,-0.0445,-0.206,-0.303,0.665,-0.12
CO[C@@H]1COC(=O)[C@H](C)NC(=O)[C@@H](C)COC(=O)CCC[C@H]1C,0.379,-1.33,0.753,-0.485,-0.704,-0.101,-0.138,-0.169,0.268,-0.0916

SMILES,composite z-score [1],z-score [2],composite z-score [3],composite z-score [4],composite z-score [5],composite z-score [6],composite z-score [7],composite z-score [8],composite z-score [9],composite z-score [10]
C=CC[C@@H]1C=C[C@H](ON=C[C@@H](OC)[C@H](C)C=CCC(=O)OC)[C@@H](CO)O1,0.241,-0.581,0.283,-0.67,-1.65,-0.0222,-0.0035,-0.526,0.848,-0.741
CCCC=C(CCC)[C@@H](NC(=O)c1ccc(-c2ccccc2)cc1)c1ccc(C(=O)OC)cc1,1.38,-0.552,-0.394,1.84,1.31,0.194,0.0195,1.25,0.421,0.93
CN1C(=O)C2C=CC(C(O)c3ccc(I)cc3)N(NC(=O)OC(C)(C)C)C2C1=O (stereo not given),1.41,0.0411,0.0192,0.526,0.202,-0.0165,0.151,1.26,1.4,1.01
CCOC(=O)CCN1C(=O)[C@H]2[C@H]3[C@H](O)C=CC(=O)[C@@H]3CC[C@H]2C1=O,-0.219,0.158,0.61,-0.0738,-0.583,-0.202,-0.262,-0.147,0.174,0.335
COc1ccc(O[C@H]2C=C[C@@H](c3ccccc3)O[C@@H]2COC(=O)N2CCCCC2)cc1,-0.57,-1.34,-0.0284,-0.781,-1.33,-0.0512,-0.0146,-0.267,0.323,-0.195
COc1ccc(O[C@H]2C=C[C@@H](c3ccccc3)O[C@@H]2COC(=O)CCC(C)=NOC(C)CN2CCCCc3nc(C)c(C)cc32)cc1 (stereo not given in full),0.36,-0.239,-0.106,-0.959,-0.203,-0.157,-0.138,-0.158,0.168,-0.47
[N-]=[N+]=NCc1ccccc1[C@@H]1OC(c2ccc(OCCCO)cc2)=N[C@]1(Cc1ccccc1)C(=O)N1CCOCC1,0.0452,-2.03,0.343,1.93,1.05,0.141,0.26,1.9,3.31,1.62
COc1ccc(-c2ccc3c(n2)CCCN3CC(O)CN2CCCc3nc(C)c(C)cc32)cc1 (stereo not given),1.02,-0.578,0.728,0.0025,-0.636,0.459,0.699,0.667,0.833,2.05
CC(CCC(=O)OC[C@H]1O[C@H](C#Cc2ccccc2)C=C[C@@H]1Oc1ccc(C)cc1)=NOC[C@@H](O)COCc1ccco1,-0.412,-0.635,-5.42,-1.49,-1.96,-0.426,-0.206,-0.732,-1.87,-0.818
CC(C)NC(=O)[C@@]1(C)c2ccccc2C(=O)N(Cc2cc(F)cc(C(F)(F)F)c2)[C@H]1c1ccc(CO)cc1,1.3,0.0589,-0.0164,0.304,0.418,-0.0165,-0.121,-0.347,0.363,1.16
COc1ccc(O[C@H]2C=C[C@@H](c3ccccc3)O[C@@H]2CON=C[C@@H](C)[C@H](OCc2ccccc2)C(C)C)cc1,-0.409,-2,-0.0764,-0.323,-0.434,-0.124,-0.0626,-0.176,-1.24,-0.25
CO[C@H]1O[C@H](CO)[C@@H](OC(=O)Nc2ccc(C#N)cc2)[C@H](OC(=O)c2cc3ccccc3[nH]2)[C@H]1OC(=O)c1cc2ccccc2[nH]1,1.33,-2.2,0.339,2.07,0.299,-0.206,-0.0769,0.569,2.09,2.63
CCCC[C@@H]1C[C@H]1[C@@H](NS(=O)(=O)c1cccc2cccnc12)c1ccc(-c2ccccc2)cc1,0.97,-0.122,-0.732,0.691,1.23,0.138,-0.01,1.31,0.0258,0.231
Cc1ccc(S[C@]2(C(=O)NCC(F)(F)F)CC(=O)N(Cc3ccccc3Cl)[C@@H]2c2ccc(CO)cc2I)cc1,0.859,-1.16,-0.692,-0.391,-0.0928,-0.12,-0.0035,-0.383,-0.373,2.06
COCCOC(=O)N1C(=O)[C@@]2(c3cc(C#Cc4ccc(OC)cc4)ccc31)[C@H](c1ccc(O)cc1)N1[C@H](c3ccccc3)[C@H](c3ccccc3)OC(=O)[C@H]1[C@@H]2C(N)=O,1.44,-2.02,0.599,1.06,-0.139,0.0045,0.149,-0.694,0.743,1.16
O=C1O[C@@H](c2ccccc2)[C@@H](c2ccccc2)N2[C@@H](c3ccc(O)cc3)[C@]3(C(=O)Nc4ccccc43)[C@@H](C(=O)O)[C@H]12,1.02,-0.996,-0.6,0.64,0.212,-0.174,-0.793,0.0156,0.98,-0.0356
CC(CCC(=O)OC[C@H]1O[C@H](C#Cc2ccccc2)C=C[C@@H]1Oc1ccc(C)cc1)=NO[C@@H](C)c1cn([C@H](CO)Cc2ccccc2)nn1,0.507,-1.97,0.381,-0.329,-0.385,-0.152,0.108,-0.12,-0.0538,1.76
